High-throughput results as filed in PubChem BioAssay.
The list is not random: actives were taken first. Their share in the collection is about 0.54%.
PvdQ acylase – P. aeruginosa PvdQ acylase inhibition. purified PvdQ acylase, fluorescence plate reader. inhibition, % at 10 µM. hit rate 0.063% among 340,000. AID 488965; in the data active = inhibition above about 30%, passing the limit was not always enough; inconclusive = no clear call, values can overlap the other calls;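 also: 0% = vehicle neutral wells and 100% = reference inhibitor wells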
ERp5 block – inhibitors of human ERp5. hit rate 0.05% among 350,000. ERp5 insulin aggregation, absorbance 650 nm, 90 min. inhibition, % at 9.99 µM. AID 651711;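 active = mean replicate inhibition above about 25%, with every replicate also reaching it, limit read from the data, passing the limit was not always enough; inconclusive = only one of those two criteria met; inactive = neither criterion met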
Efflux pump mplx – inhibitors of Candida antifungal efflux pumps expressed in yeast. S. cerevisiae Candida pump triplex, Nile Red efflux. inhibition, % at 10 µM. hit rate 0.44% among 330,000;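 active = plate passing quality check with inhibition over a set limit, or well fluorescence over plate mean plus 4 SD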;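 also: Nile Red retained in pooled yeast measured as flow cytometry median fluorescence; 0% = buffer negative control and 100% = Enniatin B positive control; higher means more Nile Red kept so more efflux inhibition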
Rtt109 HAT inh – inhibitors of Candida albicans Rtt109/Vps75 histone acetyltransferase. AID 540336. purified Rtt109/Vps75, ThioGlo CoA-SH fluorescence, 4 h. hit rate 0.16% among 330,000. inhibition, % at 34.9 µM;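 active = inhibition of at least 50% in every replicate; inconclusive = best replicate reaches 50% inhibition but some replicates fall short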
Target sequence (Q5AAJ8 whole entry, looked up): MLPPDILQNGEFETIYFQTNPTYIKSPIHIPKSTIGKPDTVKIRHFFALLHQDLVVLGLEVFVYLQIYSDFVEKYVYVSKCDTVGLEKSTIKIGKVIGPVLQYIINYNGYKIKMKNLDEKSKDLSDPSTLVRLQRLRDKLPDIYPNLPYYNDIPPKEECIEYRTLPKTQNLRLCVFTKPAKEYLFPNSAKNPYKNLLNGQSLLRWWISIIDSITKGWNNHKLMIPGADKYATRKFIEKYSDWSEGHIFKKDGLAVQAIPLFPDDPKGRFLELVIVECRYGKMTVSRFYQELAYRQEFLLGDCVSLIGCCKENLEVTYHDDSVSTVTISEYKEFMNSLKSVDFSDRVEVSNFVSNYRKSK
PDI turbidity – inhibitors of human protein disulfide isomerase; PDI insulin aggregation turbidity, A650, 90 min; hit rate 0.052% among 350,000; AID 588391; inhibition, % at 10 µM; P07237;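 active = mean inhibition across replicates of 30% or more, whatever share of single replicates reach that level; inconclusive = mean inhibition below 30% while every single replicate reaches 30%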
* = called active by the depositor.

For O=C(CNC(=O)c1ccc(Br)o1)NC1CCCCCC1 the results were PvdQ acylase -7.2, ERp5 block 2.2, Efflux pump mplx 0.0, Rtt109 HAT inh -2.0 and PDI turbidity 5.6.
For COc1ccc(C(C#N)c2ccc(Cl)nn2)cc1 (stereo not given) the results were PvdQ acylase 46.1*, ERp5 block -1.3, Efflux pump mplx -0.1, Rtt109 HAT inh 8.4 and PDI turbidity -9.1.
O=C(C[C@@H]1CC[C@@H](NC(=O)Cc2cccnc2)[C@@H](CO)O1)Nc1ccc(-c2ccccc2)cc1 was read as ERp5 block -3.6.
For C[C@H]1CN([C@@H](C)CO)C(=O)Cc2cc(NC(=O)c3ccncc3)ccc2O[C@H]1CN(C)S(C)(=O)=O the results were ERp5 block -0.8.
Screening COc1ccc2c3c([nH]c2c1)[C@@H](CO)N(Cc1nccs1)CC31CCN(C(=O)C2CCOCC2)CC1 returned ERp5 block 1.7.
For O=C1CN(C(=O)/C=C/c2ccc(Cl)cc2)c2ccccc2N1 the results were PvdQ acylase 3.0, ERp5 block -3.8, Efflux pump mplx -0.2, Rtt109 HAT inh 56.1* and PDI turbidity -7.8.
Screening CCN(c1ccccc1)S(=O)(=O)c1cc(C(=O)Nc2ccccc2Cl)ccc1F returned PvdQ acylase 48.6*, ERp5 block 11.9, Efflux pump mplx 0.1, Rtt109 HAT inh -0.4 and PDI turbidity -5.3.
`C[C@H](O)C#Cc1cnc2c(c1)C(=O)N([C@@H](C)CO)C[C@H](C)[C@H](CN(C)CC1CCCCC1)O2` gave ERp5 block 32.2*.
`C[C@@H]1CCCCO[C@H](CN(C)Cc2ccc3c(c2)OCO3)[C@H](C)CN([C@@H](C)CO)C(=O)c2cc(NC(=O)Nc3ccc(F)cc3)ccc2O1` gave ERp5 block 1.2.
`COc1ccc(-c2cc(=O)c3ccccc3s2)cc1` gave PvdQ acylase 41.2*, ERp5 block -2.3, Efflux pump mplx -0.1, Rtt109 HAT inh 25.0 and PDI turbidity 0.4.
Screening C[C@@H]1CN([C@H](C)CO)C(=O)Cc2cc(NC(=O)NC3CCCCC3)ccc2O[C@H]1CN(C)Cc1ccc(C(F)(F)F)cc1 returned ERp5 block 0.8.
O=C(CNC(=O)c1ccc(Br)o1)NC12CC3CC(CC(C3)C1)C2 was read as PvdQ acylase 6.5, ERp5 block 2.5, Efflux pump mplx -0.1, Rtt109 HAT inh 57.6* and PDI turbidity -10.9.
`CCCNC(=O)N1CC2(C1)[C@@H](c1ccccc1)[C@@H](CO)N2CC1CC1` gave ERp5 block -1.2.
For C[C@H](CO)N1C[C@H](C)[C@H](CN(C)S(=O)(=O)c2cn(C)cn2)Oc2ncc(C#Cc3ccccc3)cc2C1=O the results were ERp5 block 36.2*.
CCOC(=O)c1c(C)n(-c2ccc(C)cc2)c2ccc(OCC(O)CNCCCO)cc12 (stereo not given) was read as PvdQ acylase -5.0, ERp5 block 4.3, Efflux pump mplx 0.0, Rtt109 HAT inh 67.4* and PDI turbidity -6.4.
Screening CCN(CC)c1ccc(/C=N/NC(=O)c2cc(C)nc3ccccc23)cc1 returned PvdQ acylase 2.5, ERp5 block -0.5, Efflux pump mplx 0.1, Rtt109 HAT inh 1.8 and PDI turbidity -0.8.
`N#CC(Sc1ccccn1)c1ccc(Cl)cc1` (stereo not given) gave PvdQ acylase 47.8*, ERp5 block -1.7, Efflux pump mplx 0.3, Rtt109 HAT inh 5.5 and PDI turbidity -10.9.
For COc1cc(Cl)c(C)cc1NC(=O)COc1ccccc1[N+](=O)[O-] the results were PvdQ acylase -4.6, Efflux pump mplx -0.2, Rtt109 HAT inh 5.6 and PDI turbidity 3.7.
`Cc1ccc(C(=O)NCC(=O)NC2CCCCCC2)cc1` gave PvdQ acylase 0.6, ERp5 block -3.0, Efflux pump mplx 1.4, Rtt109 HAT inh 61.5* and PDI turbidity -5.4.
For Cc1noc(C)c1S(=O)(=O)Nc1ccc2c(c1)CC(=O)N([C@@H](C)CO)C[C@@H](C)[C@H](CN(C)S(=O)(=O)c1cn(C)cn1)O2 the results were ERp5 block 1.5.
`N#CC(c1ccc(Cl)nn1)c1ccc(Cl)cc1Cl` (stereo not given) gave PvdQ acylase 113.8*, Efflux pump mplx -0.1, Rtt109 HAT inh -10.6 and PDI turbidity 9.0.
For CC1(C)C2CCC1(C)C(OCC[N+](C)(C)CC(=O)OC1CCCCC1)C2 (stereo not given) the results were PvdQ acylase -1.7, ERp5 block -6.7, Efflux pump mplx 0.3, Rtt109 HAT inh 57.9* and PDI turbidity 12.7.
For CO[C@@H]1CN(C)C(=O)c2cc(NC(=O)c3cnccn3)ccc2OC[C@@H](C)N(CCc2ccccc2)C[C@H]1C the results were ERp5 block 3.0.
Screening Cc1cc(C)c2sc(C)[n+](CCCS(=O)(=O)[O-])c2c1 returned PvdQ acylase -5.9, ERp5 block 0.5, Efflux pump mplx -0.1, Rtt109 HAT inh 90.1* and PDI turbidity -2.3.
COCCNC(=O)c1cc2nc(-c3ccccc3)cc(C)n2n1 was read as PvdQ acylase 33.7*, ERp5 block -3.4, Efflux pump mplx 0.3, Rtt109 HAT inh -9.5 and PDI turbidity -6.4.
Screening N#C/C(=C\c1c(Cl)cccc1Cl)c1nn(-c2ccccc2)c(-n2cccc2)c1C#N returned PvdQ acylase -1.8, ERp5 block -0.4, Efflux pump mplx 0.0, Rtt109 HAT inh 56.1* and PDI turbidity -0.9.
`COc1cccc(C(=O)N2C[C@H]3[C@@H](c4ccccc42)[C@H](CO)N3C(C)=O)c1` gave ERp5 block 3.4.
`Cc1ccc(S(=O)(=O)N(CC(O)CN2CCOCC2)c2cccc([N+](=O)[O-])c2)cc1` (stereo not given) gave PvdQ acylase -10.9, ERp5 block 26.6*, Efflux pump mplx -0.1, Rtt109 HAT inh -13.5 and PDI turbidity -0.8.
`O=C(NC1CC1)c1cc(Cl)ccc1[N+](=O)[O-]` gave PvdQ acylase 9.3, Efflux pump mplx 0.0 and PDI turbidity 0.1.
`O=C(CSc1nnc2ccccn12)NNC(=O)c1cccc(Cl)c1` gave PvdQ acylase -7.3, ERp5 block 11.6, Efflux pump mplx 0.3, Rtt109 HAT inh 57.6* and PDI turbidity 4.4.
Screening Cn1ncc(SCc2ccccc2)c(Cl)c1=O returned PvdQ acylase -12.1, ERp5 block -3.5, Efflux pump mplx 0.0, Rtt109 HAT inh -1.2 and PDI turbidity 0.6.
`O=[N+]([O-])c1cccc(N(CC(O)CN2CCCC2)S(=O)(=O)c2ccccc2)c1` (stereo not given) gave PvdQ acylase -8.9, ERp5 block 2.6, Efflux pump mplx 0.1, Rtt109 HAT inh -5.7 and PDI turbidity 0.1.
